Assay outcomes deposited in PubChem by National Center for Advancing Translational Sciences (NCATS).
Pf growth 48h: P. falciparum growth inhibition at 48 hours (one generation); P. falciparum luciferase growth in erythrocytes, 48 h; Potency, µM (series often up to 28.7 µM), for the others: at the top dose activity change, negative = inhibition, hits mostly inhibitors; 310,000 tested, 5.9% active
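Growth was read as firefly luciferase luminescence after a 48 h, 37 C, 5% CO2 exposure of compounds to reporter-bearing P. falciparum cultures (0.1% parasitemia, 2% hematocrit final) in Albumax-supplemented RPMI 1640.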
HCV inhibitor: inhibitors of hepatitis C virus infection | Huh7.5.1 HCVcc-Cre infection, luciferase reporter, 44 h | 340,000 tested, 3.4% active | Potency, µM (series often up to 41.8 µM), for inactives: at the top dose activity change, negative = inhibition, actives largely listed as inhibitors
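Cells seeded at 1,000/well and cultured 4 h, then compounds added followed by HCVcc-Cre virus (~0.5 moi). After 44 h further culture, luciferase substrate was added, plates held 15 min at room temperature, and luminescence read for 15 sec.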
AMA1 RON2 block: disrupts binding of P. falciparum AMA1 to RON2 | AlphaScreen AMA1-biotinylated RON2 peptide binding | Potency, µM (top dose mostly 58.2 µM), for inactives: top-dose activity change, negative = inhibition, most hits filed as inhibitors | 360,000 tested, 0.2% active | AID 720542;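 note: 0% = vehicle wells and -100% = peptide control; nearly all actives have a fitted effect of over 45% in size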
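AMA1 (3D7) with his tag at 25 nM final met compounds first, then biotinylated RON2 peptide at 25 nM; detection used donor plus acceptor beads, 10 µg/mL apiece, read by AlphaScreen after 30 min at room temperature.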
Pf growth 96h: inhibits malaria parasite growth, 96 h; Potency, µM (top dose mostly 28.7 µM), without a hit: at the top dose activity change, negative = inhibition, usual class: inhibitors; 320,000 tested, 6.9% active; P. falciparum luciferase reporter growth, 96 h
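96 h incubation, 37 C, 5% CO2, of luciferase-reporter P. falciparum-infected RBCs (2% hematocrit, 0.05% parasitemia final) with test compounds; endpoint luminescence.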
Active calls of the source: *; i = inactive; u = inconclusive; x = no result shown; ! = a repeat was not active; [ ] = another dose, or the depositor's remark. In the library only some 11% were active in any assay of this set; here they are far more common. Calls come from the whole dose curve; as a rule, active = well fitted curve in the direction sought with a large enough effect; inconclusive = small, poorly fitted or top-dose-only effect, or another doubt; inactive = no such curve, though single readings can be large; an effect the other way counts as inactive or inconclusive. Unless noted, % is set by controls: 0 for no effect and ±100 for the full control effect; potency is the fitted concentration of half-maximal effect.

SMILES	Pf growth 48h	HCV inhibitor	AMA1 RON2 block	Pf growth 96h
CC(Sc1ccccc1)C(=O)NN=C1CCN(C)CC1 (centres undefined)	21%	-3%	39%	2%
Cc1ccc2c(c1)c1c(n2C)C(C(N)=O)CCC1 (centres undefined)	3%	u	-9%	24%
CC(=O)Nc1ccc(S(=O)(=O)Nc2nc3cc4c(cc3nc2Cl)OCCO4)cc1	-3%	16%	14%	18%
CN(C)S(=O)(=O)c1ccc(N2CCCC2)c(C(=O)Nc2ccccc2OC(F)F)c1	u	-20%	-3%	0%
CC(C)=CCC[C@H](C)C[C@@H]1CC2=C(C(=O)OC(C)(C)O2)[C@@H](c2ccc(F)cc2)O1	x	x	1%	x
CCCCC(CC)CNC(=O)CC1Nc2c3ccccc3nc(=S)n2C1=O (centres undefined)	18%	-17%	2%	9%
CC(=O)Nc1ccc(S(=O)(=O)NCC2CCC(C(=O)NCCCN3CCCC3=O)CC2)cc1 (centres undefined)	-1%	2%	-3%	u
Cc1c(C)c2c(OCC(=O)N3CCC(C(=O)O)CC3)cc3c(c2oc1=O)CCC(C)(C)O3	u	37%	0%	5.2µM*
CCCCN(CC)CCCNC(=O)c1cc2cc3ccc(OC)cc3nc2o1	u	u	6%	3.7µM*
CC(C)CN1C(=O)c2ccc(C(=O)Nc3c[nH]c(=O)[nH]c3=O)cc2C1=O	14%	21%	7%	u
CNC(=O)/C(C#N)=C/c1cc(C)n(-c2ccc(N3CCOCC3)cc2)c1C	72%	-4%	-11%	16%
O=C(NNS(=O)(=O)c1ccc(F)cc1)c1ccc(O)cc1	-5%	-23%	-1%	10µM*
COc1cccc(C(=O)Nc2cccc(-c3nnc(-c4ccco4)o3)c2)c1	x	22µM*	28%	u
CC[C@@H]1C=C(C)C[C@H](C)C[C@H](OC)[C@H]2O[C@@](O)(C(=O)C(=O)N3CCCC[C@H]3C(=O)O[C@H](/C(C)=C/[C@@H]3CC[C@@H](O)[C@H](OC)C3)[C@H](C)[C@@H](O)CC1=O)[C@H](C)C[C@@H]2OC	2.3µM*	1%[8.37 µM]	x	2.6µM*
COc1cc(C(=O)OC2C[C@H]3CC[C@@H](C2)N3)ccc1O (some centres undefined)	12µM*	-8%	-1%	u
O=C(Nc1ccc(Cc2ccncc2)cc1)c1ccc(Cl)c([N+](=O)[O-])c1	u	-21%	-5%	u
COc1ccc(C(=O)NCc2ccncc2)cc1S(=O)(=O)NCc1ccc(Cl)cc1	u	-21%	0%	10µM*
O=C(/C=C/[C@H]1O[C@@H](n2ccc(=O)[nH]c2=O)[C@H](O)[C@@H]1O)NCc1cccnc1	x	x	3%	x
CN1CCC(=C2c3ccccc3C=Cc3ccccc32)CC1	12µM*!	u	-9%	u
Cc1cc(C)c(NS(=O)(=O)c2ccc(NC(=O)CCC(=O)O)cc2)c(C)c1	4%	14%	-2%	u
O=C(Nc1ncc(S(=O)(=O)c2ccc([N+](=O)[O-])cc2)s1)c1ccccc1F	1%	-17%	3%	10%
CC(=O)n1cc([C@H]2C=C(C(N)=O)O[C@@H](OCc3ccc(CO)cc3)C2)c2ccccc21	x	2.8µM*	-1%	x
Cc1cc(/C=N/n2cnnc2)c(C)n1-c1ccc(Cl)cc1	-3%	10%	-13%	43%
COc1ccc(CN2CCN(C(=O)CCC(=O)Nc3nnc(C(F)(F)F)s3)CC2)cc1F	-9%	-15%	-6%	u
O=C(NNC(=S)NC1CCCCC1)c1ccc(Cl)s1	65%	-1%	47%	2%
SMILES	Pf growth 48h	HCV inhibitor	AMA1 RON2 block	Pf growth 96h
Clc1ccc(Nc2ccc(-n3ccnc3)nn2)cc1Cl	2.6µM*	-6%	1%	1.9µM*
COc1cc(-c2cc(-c3ccccc3)nc(SCC(=O)Nc3nccs3)c2C#N)cc(OC)c1OC	1.2µM*	-23%	-11%	u
CCCC(=O)C1=C(O)C(C(=O)OC)C(C)(C)CC1=Nc1cccc([N+](=O)[O-])c1 (centres undefined)	u	-11%	21%	-29%
c1ccc(-c2ccccc2OCCN2CCCC2)cc1	6%	4%	-10%	13µM*
CC[C@@H](C)[C@@H](CO)NC(=O)[C@H]1O[C@@H](n2cnc3c(N)ncnc32)[C@H](O)[C@@H]1O	x	x	-1%	x
COc1cccc(CCN2CCC(CNS(=O)(=O)c3cc(-c4cc(C)no4)ccc3OC)CC2)c1	4.1µM*	7.9µM*	-11%	10µM*
COCC1CCN(C(=O)c2ccc(OC)c(OC3CCN(C(C)C)CC3)c2)CC1	14%	x	-4%	3.3µM*
COc1cc(OC)c(C(=O)Nc2cccnc2)cc1OC	15%	-15%	-16%	u
Cc1cc(O)c(CN2CCN(S(=O)(=O)c3cccs3)CC2)cc1C(C)C	1.7µM*	u	-2%	4.1µM*
CCOC(=O)C1CCCN(C(=O)c2cn(C)c(=O)c3cc(OC)c(OC)cc23)C1 (centres undefined)	-7%	-8%	-1%	6.6µM*
COc1cc([N+](=O)[O-])ccc1NC(=O)C1C2C=CC(C2)C1C(=O)O (centres undefined)	u	19%	-14%	12µM*
COc1cccc(CNC(=O)C2CCN(S(=O)(=O)c3ccc4c(c3)CC(C)N4C(=O)C3CC3)CC2)c1 (centres undefined)	u	-24%	17%	-6%
N#C/C(=C/c1ccc2c(c1)OCO2)C(=O)NCCc1c[nH]c2ccccc12	u	-9%	u	0%
Cc1nc(N2CCN(C(=O)c3ccco3)CC2)c2c3c(sc2n1)CC(C)CC3 (centres undefined)	u	13µM*	-25%	i
Cc1cc(S(=O)(=O)N(Cc2ccccc2Cl)c2ccc3c(c2)CCC3)ccc1-n1cnnn1	12µM*	-10%	12%	87%
N#C/C(=C\c1ccc(-c2ccc(Br)cc2)o1)C(=O)NCCc1c[nH]c2ccccc12	-6%	22µM*	-11%	-6%
Cc1cc(-n2c(C)cc(C(=O)CN3C(=O)NC4(CCCCC4)C3=O)c2C)no1	13µM*	-29%	-15%	19%
Cc1ccc(-c2nc(CN(Cc3cnn(C)c3)C(C)C)c(C)o2)o1	-6%	1%	1%	7.4µM*
Cc1nnc(NC(=O)c2ccc(S(=O)(=O)N3CCCCC3C)cc2)o1 (centres undefined)	12µM*	1%	22%	u
Cc1ccc(S(=O)(=O)c2nnn3c2nc(NCCCN2CCCC2=O)c2ccccc23)cc1C	u	u	-10%	u
CCOC(=O)c1sc2nccc(OC)c2c1N=CN(C)C	423%	-11%	-1%	65%
N#Cc1c(NC(=O)COC(=O)C2CC3C=CC2C3)oc(-c2ccccc2)c1-c1ccccc1 (centres undefined)	-88%	1%	-4%	9.3µM*
COc1cccc(C(=O)N2CCC[C@@H]2C(=O)N2CCC[C@H]2C(=O)NCc2ccncc2)c1	x	x	3%	x
Cc1ccc(Cn2c(O)c(N=O)c3ccccc32)cc1	u	2%	-4%	u
Cc1ccc(S(=O)(=O)Nc2cc(C)c(O)c(Sc3n[nH]c(C)n3)c2)cc1	-16%	-2%	24%	2%
CC(=O)N1c2ccc(S(=O)(=O)N3CCC(C(=O)NCc4ccc(C)cc4)CC3)cc2CC1C (centres undefined)	u	u	5%	12µM*
O=[N+]([O-])c1cnn(-c2nc(-c3ccccc3)cc(C(F)(F)F)n2)c1	17%	u	3%	2%
CC(C)c1cc(C(C)C)c(S(=O)(=O)N2c3ccccc3[C@@]3(Br)C[C@H]4C(=O)N[C@@H](Cc5ccccc5)C(=O)N4[C@@H]23)c(C(C)C)c1	x	u	0%	x
CCOC(=O)c1cc(-c2ccccc2)sc1NC(=O)C(C)(C)C	9.3µM*	-20%	11%	u
